Screening results (PubChem BioAssay)
Hits are enriched below; roughly 27% of the tested compounds scored in any of these assays.
CYP2C19 activ: cytochrome P450 2C19 (human) activation | P33261 | recombinant CYP2C19, luciferin-H EGE luminescence; active compounds read high; 0 = fully inhibited enzyme, 1 = untreated enzyme | activation factor at 5 µM | 96,000 tested, under 10 active | AID 1025;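 active = activation factor of at least 2 at 5 µM in the primary screen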
CYP2C9 activ: increases human cytochrome P450 2C9 activity | recombinant CYP2C9, luciferin-H conversion, luminescence; active compounds read high; factor 1 = untreated enzyme, 0 = blocked | activation factor at 5 µM | 96,000 compounds, 1.4% hits | AID 1024;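 active = activation factor of 2 or more for CYP2C9 at a 5 µM dose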
Target sequence (P11712 whole entry, looked up): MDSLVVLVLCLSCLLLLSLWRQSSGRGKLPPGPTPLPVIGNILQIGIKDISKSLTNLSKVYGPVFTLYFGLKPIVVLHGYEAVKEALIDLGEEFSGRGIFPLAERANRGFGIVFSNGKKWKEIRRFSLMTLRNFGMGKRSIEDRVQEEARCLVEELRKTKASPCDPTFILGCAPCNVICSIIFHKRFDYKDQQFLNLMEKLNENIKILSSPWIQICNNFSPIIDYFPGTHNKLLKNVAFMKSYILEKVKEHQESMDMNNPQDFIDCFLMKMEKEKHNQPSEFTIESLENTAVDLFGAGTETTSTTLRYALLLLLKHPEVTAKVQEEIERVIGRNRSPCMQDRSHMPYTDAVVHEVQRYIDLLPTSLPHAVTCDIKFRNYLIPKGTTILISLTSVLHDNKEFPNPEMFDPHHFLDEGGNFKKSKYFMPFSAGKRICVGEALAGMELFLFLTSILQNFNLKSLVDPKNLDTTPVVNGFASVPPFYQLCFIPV
CYP2C19 inhib: human CYP2C19 inhibition. inhibition, % at 5 µM. AID 778. CYP2C19 Supersomes, luciferin-H EGE luminescence, 30 min. 96,000 compounds, 21% hits. P33261;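 active = CYP2C19 inhibition above a set limit at 5 µM in the primary screen, cut at about 50% in these data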
EphB4 antag: antagonists of human EphB4-ephrin-B2 interaction; EphB4 LBD / TNYL-RAW-Alexa532 peptide, fluorescence polarization; inhibition, % at 7 µM; 97,000 compounds, 0.15% hits;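 active = inhibition above the screen-wide mean inhibition plus 3 SD, cut at about 15% in these data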
CYP2C9 inhib: blocks human cytochrome P450 2C9; CYP2C9 Supersomes, luciferin-H conversion, luminescence; inhibition, % at 5 µM; AID 777; 96,000 compounds, 20% hits;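 active = blocking of liver enzyme CYP2C9 beyond about 50% at 5 µM, limit read from the data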
Each line names hits and unclear results; the compound was inactive in the other large screens.

O=C1NC(=O)C2(CCc3ccccc32)N1 (stereo not given)	none
Cc1noc(/C=C/N(C)C)c1S(=O)(=O)N1CCCC(C(=O)N2CCc3ccccc32)C1 (stereo not given)	none (no result: CYP2C19 activ, CYP2C9 activ, CYP2C19 inhib, CYP2C9 inhib)
Cc1cc(C)c(N=C2CCCN2Cc2ccccc2)c(C#N)c1	none (no result: CYP2C19 activ, CYP2C9 activ, CYP2C19 inhib, CYP2C9 inhib)
CCCc1[nH]nc2c1C(c1cc(OC)cc(OC)c1)C(C#N)=C(N)O2 (stereo not given)	none
CCOc1ccccc1CNC(=O)c1cc2oc3ccccc3c2n1C	none
OCCN(Cc1ccccc1)Cc1ccccc1Cl	CYP2C19 inhib 81
CC(=O)N1CCc2cc(C(=O)CN3CCN(c4cccc(Cl)c4)CC3)ccc21	CYP2C9 inhib 84
COc1cc(/C=N/N(C)c2ccccc2)ccc1O	CYP2C19 inhib 82, CYP2C9 inhib 74
CCCc1[nH]nc2c1C(c1cccc(OC(=O)c3ccco3)c1)C(C#N)=C(N)O2 (stereo not given)	none
C=CCONC(=O)c1cc(OCC(F)(F)F)ccc1OCC(F)(F)F	CYP2C9 inhib 87
COc1ccccc1C1CC(c2ccc(Cl)cc2)Nc2ncnn21 (stereo not given)	CYP2C19 inhib 98, CYP2C9 inhib 70
COc1ccc(S(=O)(=O)Nc2cc(C(=O)NC3CCCCCC3)ccc2N2CCOCC2)cc1	CYP2C9 inhib 52
COc1cccc(OCCN2CCN(c3ncnc4c3cnn4-c3ccccc3)CC2)c1	none
COC(=O)c1ccc(Cn2cnc3c(cnn3-c3ccc(C)c(C)c3)c2=O)o1	none (no result: CYP2C19 activ, CYP2C9 activ, CYP2C19 inhib, CYP2C9 inhib)
O=S1(=O)C=C(Oc2ccc3ccccc3c2)c2ccccc21	none
C=CCn1c(=O)n(CCOC)c(=O)c2sc3ccccc3c21	none
Cc1ccc(CCNC(=O)C23CN(Cc4ccccc4)CC2C(c2ccc([N+](=O)[O-])cc2)=NO3)cc1 (stereo not given)	none
O=C(O)c1cc(S(=O)(=O)N2CCOCC2)ccc1N1CCOCC1	none
CCCc1cc(=O)[nH]c(SCc2nc3ccccc3s2)n1	none
O=C(NCc1ccco1)c1ccc2ccccc2c1	none
COc1cc(OC)c(NS(=O)(=O)c2coc(C(N)=O)c2)cc1Cl	CYP2C19 inhib 96.3
O=C(Nc1nccs1)C1CCN(S(=O)(=O)c2cnc[nH]2)CC1	CYP2C9 inhib 85.7 (no result: EphB4 antag)
Clc1ccccc1OCc1nc(-c2ccc(Br)o2)no1	CYP2C19 inhib 94, CYP2C9 inhib 58
CC1=C([N+](=O)[O-])C(c2cccc(Br)c2)C2=C(N1)c1ccccc1C2=O (stereo not given)	CYP2C19 inhib 87.6, CYP2C9 inhib 98.3
COc1cccc(-c2cc(C(=O)Nc3nc4ccccc4s3)c3ccccc3n2)c1	CYP2C9 inhib 50.6
COC(=O)c1cc2ccsc2n1CC(=O)N(C)c1ccccc1	CYP2C19 inhib 56
CC(C)c1cc(N2CCN(C(=O)c3ccco3)CC2)n2c(nc3ccccc32)c1C#N	CYP2C19 inhib 62.6, CYP2C9 inhib 73.5
COC(=O)c1c(N)c(C#N)c(C)n1-c1ccccc1	none
CC1Cc2nc(SCC(=O)Nc3ccc4c(c3)OCO4)n(Cc3ccccc3)c(=O)c2S1 (stereo not given)	CYP2C19 inhib 84, CYP2C9 inhib 75
CN1CCC(=NNC(=O)c2ccco2)CC1	none
COc1ccc(N2CCn3c2nc2c3c(=O)n(CCCc3ccccc3)c(=O)n2C)cc1	none (no result: EphB4 antag)
O=C(Nc1ccccc1)N1CCN(c2nc3ccccc3s2)CC1	CYP2C19 inhib 63, CYP2C9 inhib 59
COc1ccc(/C(N)=C/C(=O)C(C)(C)C)cc1	CYP2C19 inhib 74
CCCCn1c(=O)c(C(=O)c2ccccc2)nc2ccccc21	none
CCS(=O)(=O)N1CCCC(C(=O)N2CCc3ccccc3C2)C1 (stereo not given)	none
Cc1sc2nc(SCC(=O)NCCO)n(C)c(=O)c2c1C	none
Cc1cc(NC(=O)C2C3C(=O)N(CC4CCCO4)C(C(=O)NCc4ccccc4)C34C=CC2(C)O4)no1 (stereo not given)	none (no result: CYP2C19 activ, CYP2C9 activ, CYP2C19 inhib, CYP2C9 inhib)
CCn1c(SCC(=O)N2CCCc3ccccc32)nc2ccccc2c1=O	CYP2C19 inhib 69, CYP2C9 inhib 97
Cc1ccccc1OCCCC(=O)Nc1ccc(Br)cc1	none
Cc1cc(N)c(-n2cc3c(=O)n(C)c(=O)n(C)c3c2)cc1C	none
Cc1nc2ccc(F)cc2cc1C(=O)NCC1CCCO1 (stereo not given)	none
OCCn1c(-c2ccc3c(c2)OCO3)csc1=Nc1ccccc1	CYP2C19 inhib 96, CYP2C9 inhib 87
COC(=O)c1ccc(NC(=O)COc2ccc(S(=O)(=O)N3CCCCC3)cc2)cc1	CYP2C9 inhib 64.2
CCC(=O)Nc1cccc(C(=O)/C=C/c2ccccc2)c1	CYP2C9 activ 2, CYP2C19 inhib 60
COc1ccc(N2CCN(C(=O)CSc3nnc4c(C)cc5c(C)cc(C)cc5n34)CC2)cc1	none
COCCn1c(SCC(=O)Nc2nc3ccccc3s2)nnc1-c1ccoc1C	none (no result: CYP2C19 activ, CYP2C9 activ, CYP2C19 inhib, CYP2C9 inhib)
c1ccc(Cn2nnnc2C(c2cccs2)N2CCc3ccccc3C2)cc1 (stereo not given)	CYP2C19 inhib 92, CYP2C9 inhib 70 (no result: EphB4 antag)
O=C(c1ccccc1S(=O)(=O)NCc1ccccc1)N1CCCC1	CYP2C19 inhib 89.8, CYP2C9 inhib 66.1 (no result: EphB4 antag)
Cc1ccc(NC2=CC(=O)OC(C)C2)cc1 (stereo not given)	none
CCn1nnnc1SCC(=O)N1c2ccccc2CCc2ccccc21	CYP2C19 inhib 90.9, CYP2C9 inhib 70.6
COc1ccc2[nH]c(C)c(CN3CCC(C)CC3)c(=O)c2c1	none (no result: EphB4 antag)
Cc1cccc(C)c1NC(=O)N1C2CCCC1CC(NC(=O)C(C)(C)C)C2 (stereo not given)	none (no result: EphB4 antag)
Cc1cc(C)nc(SCC(=O)Nc2ccc(S(=O)(=O)NC(C)(C)C)cc2)n1	CYP2C9 inhib 58
CCN(CC)C(=O)c1cn(C)c(=O)c2cc(OC)c(OC)cc12	none (no result: EphB4 antag)
COc1cc(CC(=O)NCCc2ccc(OCc3ccccc3)cc2)c([N+](=O)[O-])cc1OC	CYP2C19 inhib 61
O=C(CSc1nnc(-c2ccncc2)n1-c1ccc(Cl)cc1)NCc1cccs1	CYP2C19 inhib 96.0, CYP2C9 inhib 76.8
CCCc1cc(=O)[nH]c(SCc2ccccc2Cl)n1	CYP2C19 inhib 50, CYP2C9 inhib 72
O=C(Nc1ccn(Cc2ccccc2F)n1)c1ccc(COc2cc(Cl)ccc2Cl)o1	CYP2C19 inhib 60.6, CYP2C9 inhib 90.9
Cc1[nH]c2ccccc2c1C(=O)CSc1nc2ccccc2[nH]1	none
Cc1cc(C)nc(SCC(=O)N/N=C\c2sccc2C)n1	CYP2C19 inhib 55
O=S(=O)(Nc1ccc(-c2nc3cccnc3s2)cc1)c1ccc(Cl)s1	CYP2C9 inhib 100
O=C(Nc1ccccc1)c1cccc(S(=O)(=O)N2CCCCC2)c1	CYP2C19 inhib 58.3
O=C(CSc1nnc(-c2ccc(F)cc2)o1)Nc1ccccc1N1CCOCC1	none (no result: CYP2C19 activ, CYP2C9 activ, CYP2C19 inhib, CYP2C9 inhib)
O=C(CCc1ccc(S(=O)(=O)N2CCOCC2)cc1)OCc1nc2ccccc2s1	none
